# Rab9 promoter act – Rab9 promoter activation; Potency, µM (highest dose often 9.22 µM), for inactives: at the highest dose activation, negative = inhibition, most hits filed as activators; Huh7 Rab9 promoter-luciferase reporter, luminescence, 24 h; 2.8% of 320,000 active; note: % of control where 0% means no effect; nearly all actives have a fitted effect of over 60% in size
#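 Luminescence read-out: Huh7 cells stably expressing Rab9-luciferase, treated 24 h with compound at 37 °C, then lysed with luciferase reagent for 10 min at ambient before reading.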
# ELG1 genotoxic – genotoxicity induction in ELG1-luciferase HEK293T cells. Potency, µM (titrated, usually from 46 µM), without a hit: at the highest dose activity change, positive = activation, most hits filed as activators. AID 504466. 1.3% of 330,000 active. HEK293T ELG1-luciferase reporter, luminescence, 16 h; note: % of control where 0% means no effect; nearly all actives have a fitted effect of over 60% in size
#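 Cells (2,000/well) expressing the ELG1-luciferase fusion are dosed by pin tool and kept 16 hr at 37 °C, 5% CO2. Signal comes from ONE-Glo luciferase reagent after 30 min at room temperature.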
# SMN2 splice enh – enhancers of SMN2 splice variant expression | HEK293 SMN2-luciferase splicing reporter, luminescence, 30-36 h | Potency, µM (series often up to 46.1 µM), for inactives: at the highest dose activity change, positive = activation, actives largely listed as activators | 2.8% of 210,000 active | AID 1458; note: % of control where 0% means no effect; nearly all actives have a fitted effect of over 55% in size
#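 qHTS luciferase splicing reporter: luminescence rises when SMN2 exon 7 is included in transfected HEK293 cells. Compound exposure lasted 30-36 h at 37C, with 4.5 mM final sodium butyrate as control, followed by a ONE-Glo read.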
# ELG1 repair inh – blocks ELG1-dependent DNA repair in HEK293T cells. 2.3% of 330,000 active. Potency, µM (titrated, usually from 46.1 µM), without a hit: at the top dose activity change, negative = inhibition, usual class: inhibitors. HEK293T ELG1-luciferase reporter, luminescence, 16 h; DNA damage induced by 5-fluorouridine; note: % is set by controls: 0 for no effect and ±100 for the full control effect; nearly all actives have a fitted effect of over 55% in size
#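 HEK293T cells expressing luciferase-tagged ELG1 (2,000/well) received 5-Fluorouridine plus compound or DMSO for 16 hr at 37 °C. Luciferase was read by ONE-Glo luminescence after 30 min at room temperature.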
# FLuc counter – firefly luciferase modulation, counter-screen for miR-21 project. P08659. purified FLuc, Km substrates, luminescence inhibition. Potency, µM (series often up to 57.5 µM), for the others: at the highest dose activity change, negative = inhibition, hits mostly inhibitors. 6.9% of 360,000 active;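 note: plate controls were vehicle for no effect and reference inhibitor for full effect; nearly all actives have a fitted effect of over 55% in size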
# Target sequence (P08659 whole entry, looked up): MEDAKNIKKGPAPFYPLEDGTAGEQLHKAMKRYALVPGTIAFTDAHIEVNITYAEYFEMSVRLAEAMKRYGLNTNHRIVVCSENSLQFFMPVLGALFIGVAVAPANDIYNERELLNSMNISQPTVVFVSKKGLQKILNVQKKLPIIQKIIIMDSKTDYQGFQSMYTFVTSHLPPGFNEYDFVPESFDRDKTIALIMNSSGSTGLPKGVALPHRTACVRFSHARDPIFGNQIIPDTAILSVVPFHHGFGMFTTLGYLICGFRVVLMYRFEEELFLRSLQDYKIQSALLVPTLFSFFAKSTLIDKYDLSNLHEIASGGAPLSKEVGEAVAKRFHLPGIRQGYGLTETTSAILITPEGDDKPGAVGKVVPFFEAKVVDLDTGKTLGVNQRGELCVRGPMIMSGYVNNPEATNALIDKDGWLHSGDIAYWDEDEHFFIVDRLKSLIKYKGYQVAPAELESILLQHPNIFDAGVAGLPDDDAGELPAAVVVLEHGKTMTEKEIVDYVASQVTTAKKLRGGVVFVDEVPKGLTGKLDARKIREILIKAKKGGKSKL
#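 Biochemical qHTS of compounds, final roughly 60 µM downward over six points, against 10 nM purified firefly luciferase using Km concentrations of substrates (10 uM D-luciferin, 10 uM ATP) in Tris acetate pH 7.5 buffer; luminescence output.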
# NPC1 prom act – NPC1 promoter activation; Potency, µM (doses to about 9.22 µM), for inactives: at the highest dose activation, most hits filed as activators; Huh7 NPC1 promoter luciferase reporter, 24 h; AID 485313; 2.4% of 320,000 active; note: % of control where 0% means no effect; nearly all actives have a fitted effect of over 60% in size
#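 Luciferase expression driven by the NPC1 promoter was measured in stably transfected Huh7 cells after a 24 h compound incubation, using a luciferase reagent and a luminescence read.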
# Active calls of the source: *; ? = inconclusive; nt = no result given; [ ] = remark or other dose. A selection: hits, their analogues and other compounds. The true share with any hit is near 9.4%. Calls come from the whole dose curve; as a rule, active = well fitted curve in the direction sought with a large enough effect; inconclusive = small, poorly fitted or top-dose-only effect, or another doubt; inactive = no such curve, though single readings can be large; an effect the other way counts as inactive or inconclusive. Potency is the fitted concentration of half-maximal effect.
SMILES,Rab9 promoter act,ELG1 genotoxic,SMN2 splice enh,ELG1 repair inh,FLuc counter,NPC1 prom act
Cc1ccc(CCNC(=O)CCSCc2ccccc2Cl)cc1,nt,nt,nt,nt,-20%,nt
COc1ccc(-c2noc(CSc3nc(N)cc(=O)[nH]3)n2)cc1,-2%,0%,nt,?,21µM*,4%
ON=C1CCCCC1,nt,nt,-9%,nt,nt,nt
Cc1cc2nc(-c3cccc(NC(=O)c4ccc(Br)o4)c3C)oc2cc1C,21%,-3%,-17%,?,4.3µM*,26%
COc1cc(Cl)c(C)cc1NC(=O)CSCc1nc(-c2ccc(OC)c(OC)c2)no1,nt,nt,nt,nt,4%,nt
O=[N+]([O-])c1cccc(/C=N/N2CCN(Cc3ccccc3)CC2)c1,?,?,?,?,?,30%
CC(=O)c1ccc2c(c1)C1C=CCC1C(c1ccncc1)N2 (stereo not drawn),10%,5%,15%,?,17µM*,26%
COc1cc(C(=O)O/N=C2\C=CC(=O)C=C2C)cc(OC)c1OC,-1%,8%,-6%,2%,-1%,-1%
Cc1ccc(-c2cc(N)n(-c3ccc(C)cc3)n2)cc1,3.5µM*,?,?,?,13µM*,2.5µM*
Cc1nc(-c2cccc(F)c2)sc1CCNC(=O)C(=O)Nc1ccc2c(c1)OCO2,nt,nt,nt,nt,-5%,nt
CC1CCc2nc(NC(=O)c3ccc(N4C(=O)CCC4=O)cc3)sc2C1 (stereo not drawn),14%,-10%,nt,-9%,9.5µM*,4%
COc1cccc(-c2noc(-c3ccc(Cl)nc3)n2)c1,?,?,?,?,?,3.5µM*
c1ccc(CN2CCN(c3ncnc4c3[nH]c3ccccc34)CC2)cc1,-15%,-12%,-37%,15µM*,-9%,-4%
CCC(C)NC(=O)CSc1nnc(-c2cc(-c3ccc(C)cc3)nc3ccccc23)n1N (stereo not drawn),0%,-5%,-5%,?,11µM*,-1%
CCC(Cl)CC(Cl)C(Cl)C(Cl)C(Cl)C(C)Cl (stereo not drawn),nt,nt,-8%,nt,nt,nt
CCCCOC(=O)Nc1cccc(C(=O)OCC)c1,0.32µM*,?,?,?,?,0.22µM*
C(=N\N(c1ccccc1)c1ccccc1)/c1ccc2c(c1)OCO2,-7%,-4%,-15%,-5%,-1%,0%
O=C1C(Cl)=C(N2CCOCC2)C(=O)N1CCc1ccccc1,?,?,13µM*,?,19µM*,13%
CCOc1ccc(/C=N/NC(=O)c2csc(C)c2C)c(OCC)c1,0%,1%,-14%,2%,-17%,-2%
N#Cc1ccccc1OCC(=O)N1CCN(c2ccccc2)CC1,nt,nt,-7%,nt,6%,nt
O=C(CC1N=C2c3ccccc3N=C(SCc3ccccc3Cl)N2C1=O)NC1CCCCC1 (stereo not drawn),nt,nt,nt,nt,-3%,nt
Cc1ccc(/C=C2\SC(=S)N(CCC(=O)NNC(=O)c3ccc(O)cc3)C2=O)cc1,-6%,2%,nt,-14%,?,-8%
O=C(Nc1ccc(Cl)cc1Cl)c1ccc2ncsc2c1,2.2µM*,?,nt,?,2.7µM*,2.2µM*
O=[N+]([O-])c1ccc(Cl)c(CNc2ncnc3c2ncn3[C@@H]2CCCCO2)c1,nt,nt,-7%[9.22 µM],nt,nt,nt
Clc1ccc(-n2nnnc2SCc2cn3ccccc3n2)cc1,-2%,5%,-7%,-2%,1%,3%
SMILES,Rab9 promoter act,ELG1 genotoxic,SMN2 splice enh,ELG1 repair inh,FLuc counter,NPC1 prom act
COc1ccc(C(CC(=O)c2ccc(O)cc2)S(=O)(=O)c2ccc(C)cc2)cc1 (stereo not drawn),2%,?,-15%,?,9.5µM*,?
COc1ccc(C(=O)Nc2cnccn2)cc1[N+](=O)[O-],11%,-5%,nt,8%,1%,-3%
Cc1ccnc2nc(C(=O)Nc3nc4ccccc4s3)nn12,2.8µM*,?,nt,?,11µM*,1µM*
Fc1ccccc1N1CCN(c2cnc3ccccc3n2)CC1,nt,nt,2.8µM*,nt,2.1µM*,nt
COc1ccc(Nc2nc(-c3ccccc3O)nc3ccccc23)cc1,-3%[1.84 µM],-11%,nt,?,-19%,-1%
Cc1ccc(NC(=O)Cn2c(=O)n(Cc3ccc4c(c3)OCO4)c(=O)c3ccc(C(=O)NC4CCCCC4)cc32)cc1,nt,nt,11%,nt,1%,nt
CCCCOC(=O)Nc1nc2ccc(OC)cc2s1,19%,?,21%,?,?,25%
O=C(c1cc(-c2cccc(Br)c2)nc2ccccc12)N1CCCC1,1%,-12%,nt,-16%,15µM*,2%
O=C(Nc1nc2ccccc2s1)C1c2ccccc2Oc2ccccc21,-1%,2%,-22%,10%,2%,-1%
COc1ccc(/C=N/Nc2nc(C)cc(-c3ccccc3)n2)cc1OC,1%,-13%,nt,?,13µM*,-2%
O=C(CSc1nc2nn(-c3ccccc3)c(=O)c-2c2n1CCCCC2)Nc1ccc(F)c(F)c1,nt,-5%,nt,?,nt,nt
Cc1ccnc(NC(=O)CCC(=O)N(CC(=O)NCCc2ccccc2)Cc2ccco2)c1,-2%,-1%,6%,8%,-2%,0%
COC(=O)Cn1c(=NC(=O)c2ccc(Cl)s2)sc2cc(C)ccc21,?,?,4µM*,?,0.13µM*,?
COc1ccc(-c2ccc(C(=O)C3CC3)cc2)cc1,1.8µM*,2.9µM*,nt,?,1.5µM*,2.8µM*
CCCS(=O)(=O)NCc1cn2c(C)csc2n1,?,12µM*,11µM*,?,?,?
CCC(Oc1ccc(F)cc1)C(=O)Nc1nc(-c2ccc(F)cc2)ns1 (stereo not drawn),nt,nt,-84%,nt,-22%,nt
Cc1c(Cl)cccc1NCC(=O)NN=C1CCCC1,0%,-2%,-21%,-6%,1%,-9%
N#Cc1ccc(C(=O)Nc2ccc(Cl)c(-c3nc4cc(Cl)ccc4o3)c2)c(F)c1,nt,nt,-15%,nt,-6%,nt
Cc1ccc(C)c(Nc2nc(-c3ccccc3)c3cc(Br)ccc3n2)c1,nt,nt,1%,nt,0%,nt
c1ccc(CSc2ncn(-c3ccccc3)n2)cc1,2.2µM*,4.1µM*,14µM*,?,4.8µM*,3.2µM*
CC(=O)NC(=S)Nc1sc2c(c1C(N)=O)CCC(C)C2 (stereo not drawn),1.6µM*,?,nt,?,9.5µM*,2.8µM*
CCN(CC)C(=S)SCC(=O)c1ccc(Br)cc1,?,?,?,?,19µM*,?
